Experiment [1] is described as follows: NCI Yeast Anticancer Drug Screen. Data for the rad50 strain (AID 155).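 Also: 0% = growth of vehicle-only cultures of the same strain.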 The note with it: S. cerevisiae rad50 strain growth inhibition, stronger effect = higher value. The essentials: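 Inhibition values express reduced yeast growth in compound-treated cultures relative to vehicle-treated controls.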
Experiment [2] in a line: NCI Yeast Anticancer Drug Screen. Data for the mec2-1 strain (AID 157). The note with it: S. cerevisiae mec2-1 strain, stronger effect = higher value. In outline:
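Compounds were applied to mec2-1 yeast cells. Their growth was then compared with that of vehicle-treated cultures to give growth inhibition.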

Experiment [3] is described as follows: NCI Yeast Anticancer Drug Screen. Data for the sgs1 mgt1 strain (AID 161).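 Also: 0% = growth of cultures given vehicle only.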 The note with it: S. cerevisiae sgs1 mgt1 strain, stronger effect = higher value. In outline: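 Growth of a repair-deficient yeast mutant was monitored after compound treatment and expressed as inhibition relative to vehicle-treated cultures.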
Experiment [4] can be described thus: NCI Yeast Anticancer Drug Screen. Data for the cln2 rad14 strain (AID 165).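 Also: 0% = growth equal to vehicle treated cultures.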 The note with it: S. cerevisiae cln2 rad14 strain, stronger effect = higher value. In outline:
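Strain: cln2 rad14 yeast, altered in cell cycle control and DNA damage repair. Read-out: growth inhibition vs vehicle.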

Experiment [5] in a line: NCI Yeast Anticancer Drug Screen. Data for the bub3 strain (AID 167). The note with it: S. cerevisiae bub3 mutant strain, stronger effect = higher value. In outline:
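Steps: expose the mutant yeast strain to compound; grow alongside vehicle-treated cultures; measure growth; express inhibition against the vehicle cultures.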

The nature of experiment [6]: NCI Yeast Anticancer Drug Screen. Data for the mlh1 rad18 strain (AID 175). The note with it: S. cerevisiae mlh1 rad18 strain growth inhibition, stronger effect = higher value. In outline: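 A repair-deficient yeast strain is exposed to test compound, and growth is scored relative to vehicle-treated controls.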
The mark [7] stands for this setting: at 5.0 µM (retest, dose inferred, filed as 0.5).
[8] abbreviates: at 50.0 µM (retest, dose inferred, filed as 5.0).

The structures appear in SMILES notation. The panel holds about 79,000 compounds, 15% with a hit somewhere; the sample as a whole holds those more often. A number with no mark means an inactive call. Activity calls are given as the source filed them. Rule as the data show it: active = growth inhibition above about 70%; inactive = the rest.

The values below come from PubChem BioAssay (NCI).

Take `CCOC(=O)c1sc2[n+](c1C)C(=O)/C(=C/c1ccc([N+](=O)[O-])cc1)S2`: the growth inhibition is 4% in experiment [1] (setting [7]); 71% (active) in experiment [1] (setting [8]); 95.5% (active) in experiment [1] (at 50.0 µM); 4% in experiment [2] (setting [7]); 74% (active) in experiment [2] (setting [8]); 96.9% (active) in experiment [2] (at 50.0 µM). The growth inhibition was 16% in experiment [3] (setting [7]); 86% (active) in experiment [3] (setting [8]); 97% (active) in experiment [3] (at 50.0 µM); -4% in experiment [4] (setting [7]); 79% (active) in experiment [4] (setting [8]); 90.5% (active) in experiment [4] (at 50.0 µM). Besides, the growth inhibition in experiment [5] (setting [7]) was -23%; in experiment [5] (setting [8]), 46%; in experiment [5] (at 50.0 µM), 96.8% (active); in experiment [6] (setting [7]), 23%; in experiment [6] (setting [8]) it was 89% (active); in experiment [6] (at 50.0 µM), 97% (active).

Regarding `CCOC(=O)c1[nH]n(-c2ccccc2)c(=O)c1/C=N/C(=S)N=Nc1c(O)[nH]c2ccccc12`, the growth inhibition in experiment [1] (setting [7]) was -9%; in experiment [1] (setting [8]), -9%; in experiment [1] (at 50.0 µM), -2.3%; in experiment [2] (setting [7]) it was -21%; in experiment [2] (setting [8]), -17%; in experiment [2] (at 50.0 µM), -23.4%. Moreover, the growth inhibition in experiment [3] (setting [7]) is -7%; in experiment [3] (setting [8]) it was -4%; in experiment [3] (at 50.0 µM) it was -22.6%; in experiment [4] (setting [7]), -18%; in experiment [4] (setting [8]), -20%; in experiment [4] (at 50.0 µM), 28.1%. Also, the growth inhibition in experiment [5] (setting [7]) is -13%; in experiment [5] (setting [8]), 2%; in experiment [5] (at 50.0 µM), -15.8%; in experiment [6] (setting [7]) it was -1%; in experiment [6] (setting [8]), -2%; in experiment [6] (at 50.0 µM) it was -35.7%.

In the case of `CSC(=S)N/N=C(\C)c1ccc[nH]1`, the growth inhibition in experiment [1] (setting [7]) was -2%; in experiment [1] (setting [8]), 96% (active); in experiment [1] (at 50.0 µM) it was 83.8% (active); in experiment [2] (setting [7]) it was 0%; in experiment [2] (setting [8]), 96% (active); in experiment [2] (at 50.0 µM), 90.8% (active). Moreover, the growth inhibition in experiment [3] (setting [7]) is 13%; in experiment [3] (setting [8]), 96% (active); in experiment [3] (at 50.0 µM), 79.7% (active); in experiment [4] (setting [7]), -13%; in experiment [4] (setting [8]) it was 92% (active); in experiment [4] (at 50.0 µM), 72.6% (active). Moreover, the growth inhibition in experiment [5] (setting [7]) is 0%; in experiment [5] (setting [8]), 97% (active); in experiment [5] (at 50.0 µM), 90.2% (active); in experiment [6] (setting [7]), 2%; in experiment [6] (setting [8]), 77% (active); in experiment [6] (at 50.0 µM), 85.7% (active).

For the compound `Cc1ccc(SCN2CCCCC2)cc1` (tested in a mixture with another compound), the growth inhibition in experiment [1] (setting [7]) was 21%; in experiment [1] (setting [8]), 29%; in experiment [1] (at 50.0 µM), 62%; in experiment [2] (setting [7]) it was 1%; in experiment [2] (setting [8]), 2%; in experiment [2] (at 50.0 µM) it was 12.6%. The growth inhibition is 23% in experiment [3] (setting [7]); 22% in experiment [3] (setting [8]); 35.9% in experiment [3] (at 50.0 µM); -10% in experiment [4] (setting [7]); 18% in experiment [4] (setting [8]); 0.35% in experiment [4] (at 50.0 µM). In addition, the growth inhibition in experiment [5] (setting [7]) was -9%; in experiment [5] (setting [8]) it was 4%; in experiment [5] (at 50.0 µM), 1.2%; in experiment [6] (setting [7]) it was 20%; in experiment [6] (setting [8]) it was 44%; in experiment [6] (at 50.0 µM) it was 75.2% (active).

Take `COC(=O)CCC(=O)N1C/C(=C\c2ccccc2)C(=O)/C(=C/c2ccccc2)C1`: the growth inhibition in experiment [1] (setting [7]) is 5%; in experiment [1] (setting [8]) it was 41%; in experiment [1] (at 50.0 µM) it was 88.6% (active); in experiment [2] (setting [7]), 23%; in experiment [2] (setting [8]), 42%; in experiment [2] (at 50.0 µM), 95.3% (active). Moreover, the growth inhibition was 5% in experiment [3] (setting [7]); 56% in experiment [3] (setting [8]); 92.5% (active) in experiment [3] (at 50.0 µM); 9% in experiment [4] (setting [7]); 19% in experiment [4] (setting [8]); 16.5% in experiment [4] (at 50.0 µM). The growth inhibition in experiment [5] (setting [7]) is 2%; in experiment [5] (setting [8]), 22%; in experiment [5] (at 50.0 µM), 92.5% (active); in experiment [6] (setting [7]), 7%; in experiment [6] (setting [8]) it was 38%; in experiment [6] (at 50.0 µM), 95% (active).

In the case of `CC1(CCC(=O)O)c2ccc3ccccc3c2Oc2c1ccc1ccccc21`, the growth inhibition in experiment [1] (setting [7]) was 79% (active); in experiment [1] (setting [8]) it was 94% (active); in experiment [1] (at 50.0 µM), 93.8% (active); in experiment [2] (setting [7]) it was 92% (active); in experiment [2] (setting [8]), 94% (active); in experiment [2] (at 50.0 µM), 96.2% (active). Also, the growth inhibition is 81% (active) in experiment [3] (setting [7]); 94% (active) in experiment [3] (setting [8]); 96% (active) in experiment [3] (at 50.0 µM); 77% (active) in experiment [4] (setting [7]); 95% (active) in experiment [4] (setting [8]); 94.9% (active) in experiment [4] (at 50.0 µM). The growth inhibition in experiment [5] (setting [7]) was 51%; in experiment [5] (setting [8]) it was 92% (active); in experiment [5] (at 50.0 µM), 95.9% (active); in experiment [6] (setting [7]), 84% (active); in experiment [6] (setting [8]), 92% (active); in experiment [6] (at 50.0 µM), 94.8% (active).

Consider `C=C1CC[C@H]2C(C)=CC[C@@H]3[C@H](OC(=O)[C@H]3CN3CCN(c4ccc(C)c([N+](=O)[O-])c4)CC3)[C@@H]12`, for which the growth inhibition was 29% in experiment [1] (setting [7]); 65% in experiment [1] (setting [8]); 69% in experiment [1] (at 50.0 µM); 30% in experiment [2] (setting [7]); 40% in experiment [2] (setting [8]); 66.2% in experiment [2] (at 50.0 µM). The growth inhibition is 52% in experiment [3] (setting [7]); 76% (active) in experiment [3] (setting [8]); 79.6% (active) in experiment [3] (at 50.0 µM); 48% in experiment [4] (setting [7]); 60% in experiment [4] (setting [8]); 63% in experiment [4] (at 50.0 µM). For the same compound, the growth inhibition is 52% in experiment [5] (setting [7]); 71% (active) in experiment [5] (setting [8]); 69.8% in experiment [5] (at 50.0 µM); 42% in experiment [6] (setting [7]); 72% (active) in experiment [6] (setting [8]); 47.8% in experiment [6] (at 50.0 µM).

Consider `Cc1nc(N)sc1N=Nc1ccc(Cl)cc1Cl`, for which the growth inhibition was 4% in experiment [1] (setting [7]); 90% (active) in experiment [1] (setting [8]); 82.5% (active) in experiment [1] (at 50.0 µM); 1% in experiment [2] (setting [7]); 90% (active) in experiment [2] (setting [8]); 76.4% (active) in experiment [2] (at 50.0 µM). Moreover, the growth inhibition is 4% in experiment [3] (setting [7]); 94% (active) in experiment [3] (setting [8]); 84.2% (active) in experiment [3] (at 50.0 µM); 2% in experiment [4] (setting [7]); 48% in experiment [4] (setting [8]); 84.3% (active) in experiment [4] (at 50.0 µM). For the same compound, the growth inhibition in experiment [5] (setting [7]) was 1%; in experiment [5] (setting [8]), 55%; in experiment [5] (at 50.0 µM), 81.7% (active); in experiment [6] (setting [7]) it was 16%; in experiment [6] (setting [8]), 97% (active); in experiment [6] (at 50.0 µM) it was 93.4% (active).

As for `O=S(=O)(O)c1ccc(N=Nc2ccc3c(S(=O)(=O)O)cccc3c2O)c2ccccc12`, the growth inhibition was 10% in experiment [1] (setting [7]); -5% in experiment [1] (setting [8]); -1.35% in experiment [1] (at 50.0 µM); 6% in experiment [2] (setting [7]); -16% in experiment [2] (setting [8]); -21.6% in experiment [2] (at 50.0 µM). The growth inhibition is 0% in experiment [3] (setting [7]); -18% in experiment [3] (setting [8]); -37.2% in experiment [3] (at 50.0 µM); -25% in experiment [4] (setting [7]); -78% in experiment [4] (setting [8]); 35% in experiment [4] (at 50.0 µM). Also, the growth inhibition was -2% in experiment [5] (setting [7]); -9% in experiment [5] (setting [8]); -16.1% in experiment [5] (at 50.0 µM); -5% in experiment [6] (setting [7]); -9% in experiment [6] (setting [8]); 5% in experiment [6] (at 50.0 µM).

For `CSc1nc2ccccc2s1`, the growth inhibition in experiment [1] (setting [7]) was -5%; in experiment [1] (setting [8]) it was 8%; in experiment [1] (at 50.0 µM), 24.1%; in experiment [2] (setting [7]) it was -2%; in experiment [2] (setting [8]), 3%; in experiment [2] (at 50.0 µM), 23.3%. Also, the growth inhibition was -1% in experiment [3] (setting [7]); 4% in experiment [3] (setting [8]); -19.4% in experiment [3] (at 50.0 µM); 4% in experiment [4] (setting [7]); 0% in experiment [4] (setting [8]); 43.9% in experiment [4] (at 50.0 µM). For the same compound, the growth inhibition is -3% in experiment [5] (setting [7]); -1% in experiment [5] (setting [8]); -8.3% in experiment [5] (at 50.0 µM); -3% in experiment [6] (setting [7]); 5% in experiment [6] (setting [8]); 4.2% in experiment [6] (at 50.0 µM).
